Compound activity (PubChem)
This is a sample that favours compounds with a hit; in the whole collection about 8.9% have one here.
DRD3 antagonist – D3 dopamine receptor (human) antagonism; P35462; D3R cells, DiscoveRx beta-arrestin luminescence, antagonist mode; hits give low values; max response, negative = inhibition, %; 2.5% of 360,000 active; AID 652054; in the data active = max response below about -50%; inconclusive = no clear call, values can overlap the other calls
Target sequence (P35462 whole entry, looked up): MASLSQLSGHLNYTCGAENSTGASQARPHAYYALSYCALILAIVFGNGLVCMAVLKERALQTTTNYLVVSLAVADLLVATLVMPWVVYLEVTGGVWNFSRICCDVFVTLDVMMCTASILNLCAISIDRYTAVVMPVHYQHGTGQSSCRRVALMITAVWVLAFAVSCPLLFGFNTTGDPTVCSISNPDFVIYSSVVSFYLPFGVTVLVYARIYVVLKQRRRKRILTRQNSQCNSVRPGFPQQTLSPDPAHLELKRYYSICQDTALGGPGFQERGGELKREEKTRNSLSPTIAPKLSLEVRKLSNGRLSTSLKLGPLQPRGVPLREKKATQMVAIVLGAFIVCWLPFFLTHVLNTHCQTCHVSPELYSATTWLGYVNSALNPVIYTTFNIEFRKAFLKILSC
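Cells plated overnight at 1500 cells/well, then exposed to library compounds with dopamine controls for 90 minutes at 37 degrees C. DiscoveRx reagent added for 30–60 minutes at room temperature; luminescence read, quantitative HTS format.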
D3 ag – agonists of human D3 dopamine receptor | P35462 | 0.58% of 410,000 active | D3R DiscoveRx beta-arrestin cells, luminescence, 90 min | max activation, %; in the data active = max activation above about 30%
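Cells at 1500/well, incubated overnight, then treated with pinned compounds (dopamine as control) for 90 min at 37 degrees C. DiscoveRx reagent added for 30 - 60 minutes at room temperature; luminescence read.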
MCF10A rerep – inducers of DNA re-replication in MCF 10A breast cells | 2.9% of 350,000 active | MCF 10A DNA re-replication, Hoechst nuclear intensity, 48 h | Potency, µM (series often up to 46.1 µM), usual class: activators | AID 624296; also: nearly all actives have a fitted effect of over 50% in size
KB-3-1 cytotox – KB-3-1 parental cell cytotoxicity | 1.4% of 400,000 active | KB-3-1 viability, CellTiter-Glo ATP luminescence, 72 h | Potency, µM (series often up to 46.1 µM), hits mostly cytotoxic; also: nearly all actives have a fitted effect of over 60% in size
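Viability of parental KB-3-1 cells, measured by CellTiter-Glo luminescence, followed a 72 h incubation at 37 °C with pinned compounds in phenol-red-free DMEM containing 10% FBS.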
SW480 rereplic – DNA re-replication induction in SW480 cells | SW480 DNA re-replication, Hoechst DNA content imaging, 48 h | Potency, µM (titrated, usually from 46.1 µM), hits mostly activators | 1.8% of 340,000 active | AID 624297; also: nearly all actives have a fitted effect of over 55% in size
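250 cells/well; 23 nL cpd via pin tool; 48 hr, 37 C, 5% CO2; Hoechst 40 min; imager read of total nuclear intensity, ex 405/em 500-530 nm.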
KB-V1 MDR tox – KB-V1 MDR subline cytotoxicity; KB-V1 MDR cells viability, CellTiter-Glo, 72 h; Potency, µM (top dose mostly 46.1 µM), usual class: cytotoxic; 3.4% of 400,000 active; AID 1347076; also: nearly all actives have a fitted effect of over 60% in size
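In this primary screen, KB-V1 cells overexpressing P-gp are incubated with library compounds (lowest to highest concentration) for 72 h at 37 degrees C before a luminescent ATP viability read.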
Hits are given with their value; - = inactive; ? = inconclusive; . = not tested or not shown; [ ] = remark or other dose. Unless noted, calls follow the shape of the dose curve; as a rule, active = well fitted curve in the direction sought with a large enough effect; inconclusive = small, poorly fitted or top-dose-only effect, or another doubt; inactive = no such curve, though single readings can be large; an effect the other way counts as inactive or inconclusive.

SMILES	DRD3 antagonist	D3 ag	MCF10A rerep	KB-3-1 cytotox	SW480 rereplic	KB-V1 MDR tox
Nc1n[nH]c2cc(=O)n(-c3cccc(C(F)(F)F)c3)nc12	-	-	-	-	7.31µM	-
COc1cc(C=C2C(=O)c3ccccc3C2=O)ccc1O	-77.2	-	-	-	-	-
O=C(COc1ccc(C(=O)c2ccccc2)cc1)NC1CCCCCC1	-	-	-	?	-	10.3µM
C=CCN=C1S/C(=C\c2ccc(N(C)C)cc2)C(=O)N1CC=C	-	-	18µM	-	?	-
FC(F)(F)c1cc(-c2ccccc2)nc(NC2CCCC2)n1	-	-	7.3µM	-	-	-
CCOC(=O)c1sc(NNC(=O)c2ccc(C)cc2)nc1C	-	-	26µM	-	-	-
COc1ccc(CCNC(=O)CSCc2nc(-c3ccc(OC)c(OC)c3)oc2C)cc1OC	.	-	.	-	.	-
COCCNC(=S)NN=C1CCCCCC1	-	-	8.2µM	-	?	-
NNC(=O)c1[nH]c2ccc(Br)cc2c1-c1ccccc1	-	-	?	?	?	?
CN(C)CCCN(C(=O)CCS(=O)(=O)c1ccccc1)c1nc2cc3c(cc2s1)OCO3	?	-	5.2µM	?	?	?
Cc1cc(C)n(-c2nc3cc(Cl)c(Cl)cc3nc2Nc2c(C)cccc2C)n1	.	-	.	-	.	-
O=c1[nH]c2ccccc2nc1-c1c[nH]c2ccccc12	-	-	-	-	0.73µM	-
Cc1c(OCC(=O)NC2CC(C)(C)NC(C)(C)C2)ccc2c1oc(=O)c1ccccc12	-	-	-	-	13µM	-
CCC(Sc1nc2cc(OC)c(OC)cc2c(=O)n1CCc1ccc(Cl)cc1)C(=O)NCCOC (stereo unspecified)	.	-	.	.	.	.
O=C(c1ccc(COc2ccccc2Br)o1)N1N=C(C(F)F)CC1(O)C(F)F (stereo unspecified)	-	-	?	-	-	23.1µM
CCN(CC)CCNC(=O)c1ccc(Sc2ccc(C)cc2)c(NC(C)=O)c1	-88	-	-	-	-	-
O=C(NCCCNC(=O)c1cccs1)c1cccs1	-64	-	-	?	-[9.22 µM]	?
COCCN1C=C(C(=O)OC)C(c2ccc(Cl)cc2)C(C(=O)OC)=C1	-	-	16µM	-	9.2µM	-
CCn1cc(C(=O)NCCc2ccc(Cl)cc2)c(=O)c2cc(S(=O)(=O)N(C)C)ccc21	-	-	-	?	-	-
CC(C)C[C@H]1CN(CCCC[C@H]2CNC(=O)C(=O)N2CCc2ccccc2)C(=O)C(=O)N1CC1CCCCC1	-	-	.	-	.	-
Cc1ccc(S(=O)(=O)N[C@@H](Cc2ccccc2)C(=O)CCl)cc1	-	-	2.3µM	?	?	?
O=C(CN1CCN(S(=O)(=O)c2ccc3c(c2)OCCCO3)CC1)N1CCc2ccccc21	-	-	.	-	.	-
O=C(NC1CCN(Cc2ccc(Cl)cc2Cl)CC1)c1ccccc1	-78	-	-	-	-	-
CCN1CCN(c2nc3c(c(=O)[nH]c(=O)n3C)n2CCSc2nc3ccccc3s2)CC1	-	-	-	-	-	-
C[C@]12CC[C@@H]3c4ccc(O)cc4CC[C@H]3[C@@H]1CCC2OC(=O)CCC1CCCC1 (stereo partly specified)	.	.	24µM	.	?	.
SMILES	DRD3 antagonist	D3 ag	MCF10A rerep	KB-3-1 cytotox	SW480 rereplic	KB-V1 MDR tox
CCN1CCN(c2nc(Nc3ccc(OC)cc3)nc(N)c2[N+](=O)[O-])CC1	-54	-	-	-	?	-
CCn1c2c(c(=O)n3ncc(C(=O)N4CCN(c5ccc(Cl)cc5)CC4)c13)CN(Cc1ccc(OC)cc1)CC2	.	-	.	?	.	?
O=S(=O)(Nc1ncnc2scc(-c3ccc(F)cc3)c12)c1cc(F)ccc1F	-	-	?	?	?	18µM
Cc1ccc(NC(=O)/C(C#N)=C/c2ccc(-c3ccc(Cl)c(C(=O)O)c3)o2)cc1C	.	-	.	?	.	-
CC(CC(=O)Nc1ccc2c(c1)OCCO2)c1ccccc1 (stereo unspecified)	-	-	-	-	-	-
COc1ccc(CNC(=O)c2ccc(NC(=O)N3CCSc4ncccc43)cc2)c(OC)c1	.	-	.	-	.	-
CC[C@@]1(C(=O)OC)N[C@H](CN(C)C(=O)COC)[C@@H]2C(=O)N(Cc3ccccc3)C(=O)[C@@H]21	-	-	-	-	-[9.22 µM]	-
CCOc1cc(/C=N/NC(=O)c2c(-c3ccccc3)noc2C)ccc1O	-	-	-	-	-	-
COc1ccc(CCNC(=O)C(=O)NCC(c2cccs2)S(=O)(=O)c2ccccc2)cc1 (stereo unspecified)	.	-	.	-	.	-
Cc1ccccc1-n1c(=O)n(Cc2ccc(C(=O)O)cc2)c(=O)c2[nH]cnc21	-	-	-	-	-	-
c1ccc(COc2ccc(CN3CCN(c4ccccn4)CC3)cc2)cc1	-	51	?	-	-[9.22 µM]	-
O=C(O[C@@H]1OC2COC(=O)c3cc(O)c(O)c(O)c3-c3c(cc(O)c(O)c3O)C(=O)O[C@@H]([C@H]1O)[C@@H]2O)c1cc(O)c(O)c(O)c1	-	32.1	-	-	-	-
COc1cc2c(NC3CCN(C)CC3)nc(N3CCCN(C)CC3)nc2cc1OCCCCCN(C)C	.	.	.	?	.	-
CCCC(=O)NC(c1cccc([N+](=O)[O-])c1)c1ccc2cccnc2c1O (stereo unspecified)	-	-	.	9.2µM	.	?
Cc1cc(Br)ccc1NC(=O)c1ccccc1-c1ccccc1	-	-	-	-	-	13µM
CC(=O)O[C@H]1CC[C@H]2[C@@H]3CCc4cc(O)ccc4[C@H]3CC[C@]12C	-	-	?	?	?	15µM
O=c1c2ccccc2nc(SCc2ccc([N+](=O)[O-])cc2)n1CCCO	-	-	-	-	-	2.9µM
O=C(Cc1cccs1)Nc1c(C(=O)Nc2ccc(F)cc2)oc2ccccc12	.	-	.	-	.	-
N#Cc1cc([N+](=O)[O-])c(-n2nnc3ccccc32)c([N+](=O)[O-])c1	-58	-	?	?	?	-
COc1ccc(CCC(=O)NO)cc1	.	.	.	-	.	?
CCN(CC)C(=O)Cn1c(=O)n(-c2ccc(C)c(C)c2)c(=O)c2c3c(sc21)CCCCC3	.	-	.	-	.	-
O=C(c1ccc(C(F)(F)F)n(Cc2ccc(Cl)cc2)c1=O)N1CCOCC1	-	-	-	-	-	-
CCCCC(=O)Nc1cccc(-c2nnc(-c3ccccc3)o2)c1	-	-	-	-	-	18.4µM
COc1cccc(NC2=C(Cl)C(=O)OC2OC(=O)c2ccco2)c1 (stereo unspecified)	-	-	14.1µM	-	?	-
COc1ccc(Cl)cc1NC(=O)Cn1c(=O)n(-c2ccc(C)cc2)c(=O)c2ccc(C(=O)NCc3ccccc3Cl)cc21	.	-	.	-	.	?
SMILES	DRD3 antagonist	D3 ag	MCF10A rerep	KB-3-1 cytotox	SW480 rereplic	KB-V1 MDR tox
COc1cc2[nH]c(=S)n(C3CCCC3)c(=O)c2cc1OC	-	-	?	-	-	?
Cn1c(=O)c([N+](=O)[O-])c(Cl)c2ccccc21	-85	-	3.7µM	?	16µM	-
C[n+]1ccn(CC(=O)c2cccs2)c1	-	-	-	-	-	-
Cc1ccc(C(c2nnnn2CCC(C)C)N2CCN(C)CC2)cc1 (stereo unspecified)	-67.0	-	-	-	-	-
COc1ccc(-c2cc(C(F)(F)F)nc(SCC(=O)N(C)Cc3cn(C)nc3C)n2)cc1OC	-	-	?	?	-	18µM
CN(C)c1oc(-c2ccc(OCc3ccccc3)cc2)nc1C#N	-	-	?	-	-	21µM
COc1ccc2[nH]c(C)c(C(=O)CN(C)CC(OC)OC)c2c1	.	.	.	-	.	-
Cc1ccc(Nc2nc(C(=O)NCc3ccco3)cs2)cc1	-	-	-	-	-	?
